Experimental data as given in PubChem BioAssay (NCI).
Where “and” joins values, the source holds several entries; their conditions need not be identical. Equal entries are not always repeated. The panel holds about 83,000 compounds, 20% with a hit somewhere; the sample as a whole holds those more often.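 Growth was measured after 48 h exposure to one concentration of compound in 96-well plates. Values under 10 count as active.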 Values without a mark were called inactive. Calls of active or inactive are those of the source.

Key:
Test in all cases: NCI-60 one-dose screen, 48 h (100 = growth as untreated, 0 = no growth, -100 = all killed)
Details in all cases: 10 µM unless noted
SK-MEL-2 melanoma = test system: SK-MEL-2 melanoma
EKVX NSCLC = test system: EKVX NSCLC
SN12C renal = test system: SN12C renal
UO-31 renal = test system: UO-31 renal
TK-10 renal = test system: TK-10 renal
ACHN renal = test system: ACHN renal
CAKI-1 renal = test system: CAKI-1 renal
A498 renal = test system: A498 renal
HL-60(TB) leukemia = test system: HL-60(TB) leukemia
MOLT-4 leukemia = test system: MOLT-4 leukemia
SR leukemia = test system: SR leukemia
RPMI-8226 leukemia = test system: RPMI-8226 leukemia
OVCAR-5 ovarian = test system: OVCAR-5 ovarian
OVCAR-4 ovarian = test system: OVCAR-4 ovarian
SK-OV-3 ovarian = test system: SK-OV-3 ovarian
IGROV1 ovarian = test system: IGROV1 ovarian
OVCAR-3 ovarian = test system: OVCAR-3 ovarian
HS 578T breast = test system: HS 578T breast
OVCAR-8 ovarian = test system: OVCAR-8 ovarian
CCRF-CEM leukemia = test system: CCRF-CEM leukemia

SMILES | growth (SK-MEL-2 melanoma) | growth (EKVX NSCLC) | growth (SN12C renal) | growth (UO-31 renal) | growth (TK-10 renal) | growth (ACHN renal) | growth (CAKI-1 renal) | growth (A498 renal) | growth (HL-60(TB) leukemia) | growth (MOLT-4 leukemia) | growth (SR leukemia) | growth (RPMI-8226 leukemia) | growth (OVCAR-5 ovarian) | growth (OVCAR-4 ovarian) | growth (SK-OV-3 ovarian) | growth (IGROV1 ovarian) | growth (OVCAR-3 ovarian) | growth (HS 578T breast) | growth (OVCAR-8 ovarian) | growth (CCRF-CEM leukemia)
COc1c(O)cc2c(c1OC)-c1ccc(SC)c(=O)cc1C(NC(C)=O)CC2 (stereo unspecified) | 59.8% | 41.9% | 48.7% | 16.2% | 48.7% | 3.04% (active) | 19.3% | 7.2% (active) | -32.6% (active) | 9.41% (active) | 5.8% (active) | 0.467% (active) | 41.9% | 16.8% | 35.2% | -44.2% (active) | -34.3% (active) | 16% | – | –
Cc1c2ccncc2c(C)c2c1[nH]c1ccccc12 | -85.8% (active) | -21.8% (active) | -75.8% (active) | -82.1% (active) | -81.3% (active) | -92.3% (active) | -90.7% (active) | -94.8% (active) | -45.1% (active) | -24.4% (active) | -12.8% (active) | – | -90.8% (active) | -29.7% (active) | -4.52% (active) | -66.2% (active) | -86% (active) | -47.3% (active) | -14.2% (active) | –
[N-]=[N+]=CC(=O)CCC(=O)C=[N+]=[N-] | 113% | 105% | 107% | 71.3% | 114% | 95% | 97.4% | 110% | 76.4% | 87% | – | 119% | 107% | – | 109% | – | 103% | 95.3% | 98.9% | –
COc1cc2c(cc1OC)[C@@H]1C(=O)c3ccc4c(c3O[C@@H]1CO2)C[C@H](C(C)C)O4 | 91% | 26.7% | 86.9% | 46.1% | 70.3% | 59.3% | 45.1% | 86.8% | – | 37% | 9.36% (active) | -9.79% (active) | 93.7% | 42.3% | 75.9% | – | 83.1% | 115% | 54.7% | 42.6%
COC(=O)CCP(CCC(=O)OC)c1ccccc1 | 110% | 93.9% | 99.5% | 91.4% | 109% | 108% | 94.6% | 123% | 98.5% | 113% | 106% | 113% | – | 103% | 101% | 110% | 107% | 114% | 105% | –
CC12CCC3C4CCC(=O)C=C4CCC3C1CC1CC(=O)OC12 (stereo unspecified) | 104% | 110% | 93.8% | 85.5% | 89.8% | 103% | 102% | 98.9% | – | 95.6% | 90.6% | 94.3% | 107% | 103% | 101% | 96.7% | 101% | 95.7% | 97.2% | 102%
C[C@]12CC[C@H]3[C@@H](C[C@@H]4SC(Nc5ccccc5)=N[C@@]45C/C(=N/O)CC[C@]35C)[C@@H]1CCC2=O | 69% | 86.6% | 84.7% | 91.5% | 102% | 60.4% | 59.3% | 96.3% | – | 20.2% | 2.15% (active) | -1.41% (active) | 99.7% | 88% | 105% | 88.4% | 42.9% | 65.2% | 46.7% | 8.6% (active)
C[C@]12C[C@H](c3ccoc3)OC(=O)[C@H]1CC[C@@]1(C)[C@@H]2[C@H]2C=C[C@]1(O)C(=O)O2 | 94.9% | 95.4% | 97.6% | 88% | 88.6% | 108% | 81.9% | 105% | 73.5% | – | 100% | 95.4% | 104% | – | 95.7% | 96% | 102% | 107% | 95.3% | –
COc1ccn(C)c(=O)c1C#N | 72.9% | 105% | 105% | 87.2% | 78.5% | 102% | 100% | 86.2% | – | 106% | 90% | 102% | 105% | 114% | 91.9% | 98.7% | 93.8% | 105% | 96.3% | 120%
C/C(=C\c1ccn(-c2ccc(N)c(C(F)(F)F)c2)n1)[C@@H]1C[C@@H]2O[C@]2(C)CCC[C@H](C)[C@H](O)[C@@H](C)C(=O)C(C)(C)[C@@H](O)CC(=O)O1 | 45.1% | 39.7% | 41.3% | 32.7% | 52.6% | 46.3% | 52.1% | 22.6% | – | 10.2% | 7.67% (active) | 9.58% (active) | 23% | 55.1% | 45% | 40.4% | -0.83% (active) | 25.1% | 28.4% | 14.3%
COc1ccc(N(CC(=O)NCCC[Te]c2ccccc2)C(=O)c2ccccc2)cc1 | 101% | 2.14% (active) | 19.9% | 12.9% | 97.7% | 87.7% | 84.9% | 16.1% | – | 17.9% | 10.3% | 22.5% | 33.4% | 99% | 1.16% (active) | 15.4% | 95.9% | 32.4% | 14.2% | 15.1%
CC[C@H](C)[C@H](NC(=O)CN(C)C)C(=O)N(C)[C@H](C[C@@H](OC(C)=O)c1nc(C(=O)NC23C4C5C2C2C3C4C52C(=O)OC)cs1)C(C)C (stereo partly specified) | 34% | 40.4% | 31.8% | 54.9% | 57.7% | 42.6% | 44.8% | -1.71% (active) | – | 11% | 10.4% | 20.1% | 71.4% | 48.7% | 35.1% | 36.3% | -34% (active) | 19.8% | 21.6% | 6.24% (active)
Nc1nc(=S)nc(N)[nH]1 | 101% | 92.9% | 80.5% | 74.1% | 136% | 103% | 101% | 98.4% | 92.6% | 90.4% | 71.3% | – | 89.1% | – | 102% | 87.6% | – | – | 104% | –
CN(C)c1ccc(N)cc1 | 94.2% and 71.7% | 96.2% and 32.4% | 96.2% and 64.7% | 75% | 117% and 26.5% | 99.5% and 64.9% | 78.2% | 108% and 62.7% | – | 100% and 63.4% | 99% and 33.6% | 93.6% and 21% | 112% and 89.5% | 97.6% and 39.6% | 90% and 70.4% | 94.5% and 61.8% | 106% and 32.4% | 100% and 54.5% | 93.7% and 30.2% | 87.5% and 36%
CC[C@H](C)[C@H](NC(=O)c1ncccn1)C(=O)N(C)[C@H](C[C@@H](OC(C)=O)c1nc(C(=O)N[C@@H](Cc2ccccc2)C[C@H](C)C(=O)OC)cs1)C(C)C | 43.9% | 58.5% | 45.7% | 50.5% | 41% | 50.8% | 61% | 28.1% | -42.8% (active) | – | 14.7% | 17.7% | 74.3% | 50.6% | 44.1% | 49.5% | -18.4% (active) | 18.3% | 22.8% | –
